Assay outcomes as filed in PubChem.
dFosB act-1: activators of mouse delta FosB homodimer | purified delta FosB, TAMRA-CDK5 oligo fluorescence polarization; percent of positive-control signal above neutral wells | activation, % at 25 µM | P13346 | 340,000 tested, 0.99% active;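 active = mean activation above about 17%, with every replicate also reaching it, limit read from the data, passing the limit was not always enough; inconclusive = only one of the two conditions met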
Target sequence (P13346 whole entry, looked up): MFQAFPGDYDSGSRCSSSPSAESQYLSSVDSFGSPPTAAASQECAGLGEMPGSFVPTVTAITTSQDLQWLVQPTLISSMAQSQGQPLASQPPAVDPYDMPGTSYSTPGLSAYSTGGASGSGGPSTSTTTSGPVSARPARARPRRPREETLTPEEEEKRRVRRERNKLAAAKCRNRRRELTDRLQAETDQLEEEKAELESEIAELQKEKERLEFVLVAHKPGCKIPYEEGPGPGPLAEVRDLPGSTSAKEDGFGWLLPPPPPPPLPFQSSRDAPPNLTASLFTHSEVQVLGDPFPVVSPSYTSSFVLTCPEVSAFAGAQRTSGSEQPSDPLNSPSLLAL
ZTA counter: ZTA (EBV) inhibition in EBNA-1 counter-screen; AID 2234; inhibition, % at 11 µM; ZTA-DNA binding, fluorescence polarization; 320,000 tested, 0.15% active; P03206; in the data active = inhibition above about 33%
Target sequence (P03206 whole entry, looked up): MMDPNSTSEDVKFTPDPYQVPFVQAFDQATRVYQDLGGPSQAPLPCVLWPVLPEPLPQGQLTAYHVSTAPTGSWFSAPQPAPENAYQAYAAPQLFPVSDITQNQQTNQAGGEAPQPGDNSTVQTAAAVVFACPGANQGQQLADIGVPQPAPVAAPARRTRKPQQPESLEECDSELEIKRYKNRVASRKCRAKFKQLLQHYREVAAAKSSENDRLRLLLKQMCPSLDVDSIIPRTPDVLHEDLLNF
Rpn11 inh: inhibitors of human proteasome Rpn11; O00487; human 26S proteasome, Ub4-pepOG fluorescence polarization; 20S core pre-blocked with epoxomicin; inhibition, % at 20 µM; 360,000 tested, 0.59% active; AID 588493;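 active = inhibition at 20 µM, scaled to each plate's controls, above about 33%, limit read from the data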
GRIN3A LBD mod: modulators (binders) of human NR3A ligand-binding domain; 340,000 tested, 2.5% active; NR3A LBD differential scanning fluorimetry, Tm shift; 0% = protein alone, 100% = glycine-bound protein; Tm shift relative to glycine control, % at 25 µM;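 active = melting temperature shift of at least 10% of the positive control shift, at one fixed dose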
TPT1 inhibitor: C. albicans TPT1 enzyme inhibition; AID 1962; inhibition, % at 5 µM; recombinant caTPT1, FP RNA substrate dephosphorylation; 300,000 tested, 0.81% active;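 active = inhibition above the mean of all tested compounds plus 3 SD, set per screening campaign, cut at about 24% in these data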;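 also: plate controls were DMSO alone for no effect and ferristatin control at 100 nM for full effect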
EBNA-1 inh: blocks EBNA-1 binding to DNA; EBNA-1 DNA binding, fluorescence polarization; inhibition, % at 14.8 µM; 300,000 tested, 0.34% active; AID 1950; in the data active = inhibition above about 28%
dFosB act-2: activators of mouse delta FosB homodimer DNA binding. purified delta FosB, TAMRA-CDK5 oligo fluorescence polarization; normalised: neutral wells 0, positive control 100. activation, % at 24.9 µM. 2,400 tested, under 10 active. AID 588690. shares compounds with dFosB act-1;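 active = highest replicate activation at or above 34% and every replicate reaching that threshold; inconclusive = meets only one of the two criteria; inactive = meets neither criterion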;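 also: higher polarization means more probe DNA bound by delta FosB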
Starred values were filed as active, the others as inactive; ? = inconclusive; . = no result given. An excerpt weighted towards active compounds, which were near 4.5% of everything screened.

SMILES | dFosB act-1 | ZTA counter | Rpn11 inh | GRIN3A LBD mod | TPT1 inhibitor | EBNA-1 inh | dFosB act-2
O=C(COC(=O)c1ccccc1O)NC(=O)NCc1ccccc1 | 9 | . | -5 | 0 | . | . | .
COc1ccc(Br)cc1CNC(=O)CN1C(=O)C(c2ccccc2)Oc2cccnc21 (stereo unspecified) | 27* | 6 | 18 | 4 | 8 | 5 | 1
CCc1ccc(C(O)c2ncc(-c3cccc(F)c3)[nH]2)cc1 (stereo unspecified) | . | . | 0 | . | . | . | .
Cc1ccc(C2=NOC3(CC(=O)N(c4ccc(C)cc4)C3=O)C2)cc1 (stereo unspecified) | 29* | -2 | -4 | 1 | 0 | 3 | 5
CN(C(=O)COC(=O)c1ccccc1OCc1ccc(Cl)cc1)c1c(N)n(Cc2ccccc2)c(=O)[nH]c1=O | 34* | -9 | -3 | 3 | -1 | 15 | 2
COc1ccc(C(=O)Nn2c(SCC(=O)N3CCC(C)CC3)nc3ccccc3c2=O)cc1 | 29* | -2 | 1 | -2 | 4 | -8 | 3
COc1cc2ccccc2cc1C(=O)N(CCN(C)C)c1nc2c(C)cccc2s1 | 29* | -7 | -6 | 1 | 0 | -3 | 6
CCOC(=O)c1c(S(=O)(=O)N2CCCCC2C)c(C)n(C)c1C (stereo unspecified) | -4 | 3 | -10 | 1 | 0 | -1 | .
O=C(CSc1ccc(-c2nc3ccccc3[nH]2)cn1)Nc1ccc2c(c1)OCCO2 | 40* | -9 | 4 | 29* | -1 | 11 | 6
CC1(C)OC(C(O)(c2ccccc2)c2ccccc2)[C@@H](C(O)(c2ccccc2)c2ccccc2)O1 (stereo partly specified) | 1 | 17 | 6 | 0 | -3 | 0 | .
CC(=O)Nc1ccc(NC(=O)c2ccc(COc3ccccc3Br)o2)cc1 | 69* | . | 0 | 23* | . | . | -8
O=C(NC1CCCCC1)c1ccc(CNc2nc(=S)[nH]c3ccccc23)cc1 | 19* | -12 | 3 | 2 | -2 | -2 | 2
Cc1ccc(C)c(NC(=O)c2ccc3c(c2)CCN3S(C)(=O)=O)c1 | . | . | 0 | . | . | . | .
COc1cc(-c2[nH]nc3c2C(c2ccco2)C(C#N)=C(N)O3)cc(OC)c1OC (stereo unspecified) | -6 | -19 | 4 | -2 | -2 | -6 | .
Cc1ccc(SCC(=O)OCC(=O)N(CC(C)C)c2c(N)n(Cc3ccccc3)c(=O)[nH]c2=O)cc1C | 33* | 5 | 4 | 5 | 2 | 4 | -4
Cc1ccc(NC(=S)N2CCSC2c2cccs2)cc1 (stereo unspecified) | 6 | 9 | -2 | 1 | -1 | 12 | .
COC(=O)C1=C(C)N(Cc2cccnc2)C(=O)/C1=C\c1sccc1C | -9 | 12 | -11 | -1 | -3 | 10 | .
C=CCN(C(=O)COc1ccccc1)c1nnc(-c2ccncc2)s1 | 22* | 7 | -1 | 1 | 0 | 3 | 1
CCOC(=O)C1=C(C)N=c2s/c(=C\c3ccc(OCC(=O)O)cc3)c(=O)n2C1c1ccccc1 (stereo unspecified) | -2 | 6 | 7 | 1 | 6 | 1 | .
COc1cccc(Oc2nccc(N(C)C)c2C#N)c1 | -7 | -3 | -2 | 2 | -10 | 7 | .
COc1ccc(N(C(=O)c2snc(C(N)=O)c2N)C(C(=O)NC2CCCC2)c2ccc(F)cc2)c(OC)c1 (stereo unspecified) | 32* | -22 | 4 | -1 | 0 | -6 | -7
OC(CN1CCCCC1)Cn1c2ccccc2c2cc(Br)ccc21 (stereo unspecified) | 40* | -9 | -7 | -8 | 0 | -5 | 2
CC1CCc2sc(C(=O)N/N=C/c3ccc([N+](=O)[O-])cc3)cc2C1 (stereo unspecified) | 17* | -2 | 1 | -2 | 1 | -3 | -2
COc1cc(/C=N/NC(=S)NC(C)C)ccc1OCC(=O)Nc1c(C)cc(C)cc1C | 29* | -10 | -4 | 0 | 4 | -6 | 0
COc1ccc(COc2ccc3c(C)cc(=O)oc3c2)cc1 | -18 | 2 | -3 | 4 | -3 | 7 | .
SMILES | dFosB act-1 | ZTA counter | Rpn11 inh | GRIN3A LBD mod | TPT1 inhibitor | EBNA-1 inh | dFosB act-2
CCOc1ccc(-n2cc(C(=O)Nc3cccc(Cl)c3)c3cc(OC)c(OC)cc3c2=O)cc1 | 29* | 6 | -1 | -1 | -2 | -5 | 7
O=C(/C=C/c1ccc(Cl)c([N+](=O)[O-])c1)Nc1cccnc1 | -6 | 18 | -4 | -3 | 3 | -4 | .
CC(C)CN(C(=O)COC(=O)C(C)N1C(=O)c2ccccc2C1=O)c1c(N)n(Cc2ccccc2)c(=O)[nH]c1=O (stereo unspecified) | 37* | -7 | 1 | -2 | 4 | 27 | 3
O=C(CSc1nc2ccccc2c(=O)n1-c1ccc(F)cc1)Nc1cc(S(=O)(=O)N2CCOCC2)ccc1Cl | 2 | 9 | 5 | 0 | -4 | -2 | .
CC(=O)Nc1ccc(NC(=O)C2CCCN(S(=O)(=O)c3ccc(-n4cnnn4)cc3)C2)cc1 (stereo unspecified) | 23* | -9 | 9 | -1 | -4 | -4 | 0
CN(c1ccccc1)S(=O)(=O)c1nnc(NC(=O)COc2ccccc2)s1 | 20* | -7 | 0 | -3 | 2 | 0 | 0
CCOC(=O)c1nnn(-c2nonc2N)c1COc1ccc(F)cc1 | -12 | -5 | -2 | 1 | 0 | 4 | .
CCOc1cccc(/C=N/NC(=O)c2cc(C3CC3)[nH]n2)c1O | 8 | 2 | -3 | 2 | 1 | -10 | .
O=C1COc2ccc(C(=O)CSc3nnc(NCc4ccccc4)s3)cc2N1 | 43* | 12 | 9 | -1 | 3 | 26 | 1
COC(=O)c1ccc(N=NN2CCOCC2)cc1 | -4 | -10 | -1 | -1 | -5 | 6 | .
Cc1cccc(-n2ncc3c(=O)[nH]c(SCC(=O)N4CC(=O)Nc5ccccc54)nc32)c1 | 47* | 7 | -2 | -7 | . | . | 4
C/C(CC(=O)Nc1ccc(Cl)c(C(F)(F)F)c1)=N\NC(=O)c1cccc(O)c1 | 0 | 19 | 7 | -3 | -1 | 8 | .
CN(C)CCN(Cc1cccs1)S(=O)(=O)c1csc(C(N)=O)c1 | -4 | 2 | -3 | 0 | 5 | -1 | .
CCc1cccc(CC)c1NC(=O)COC(=O)Cc1ccsc1 | -1 | -19 | -7 | -3 | -1 | -4 | .
CCOC(=O)c1c(NC(=O)c2ccc(S(=O)(=O)N3CCOCC3)cc2)sc2c1CCN(C)C2 | -13 | 0 | 8 | -1 | 5 | -11 | .
CC1=C(C(N)=O)C(c2cccnc2)n2nc(SCc3ccccc3Cl)nc2N1 (stereo unspecified) | 101* | 0 | 2 | -1 | 3 | 6 | 4
CC1CCN(S(=O)(=O)c2ccc(C(=O)Nc3ncccc3O)cc2)CC1 | -4 | 12 | 0 | 2 | -6 | 3 | .
Cc1cc(NC(=O)CSc2nnc(-c3ccc(O)cc3)o2)no1 | -8 | -5 | 0 | 0 | 0 | -15 | .
COc1ccccc1NC(=O)C1CCCN(S(=O)(=O)c2ccc3[nH]c(=O)ccc3c2)C1 (stereo unspecified) | -3 | 0 | -3 | -1 | 2 | -3 | .
O=C(Nc1ccc(NC(=O)c2ccc3c(c2)OCCO3)cc1)c1ccccc1 | 35* | 16 | 2 | 12* | -3 | 4 | 1
